The supplement of paper PMC12669032

Legend:
Test in all cases: growth AUC relative to DMSO control (median of replicates) (fraction); higher = more growth (less inhibition), active = hit call of the paper
Details in all cases: 20 µM; 24 h;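 active = AUC reduced over 20% with Padj below 0.05 in at least 2 of 3 replicates; inactive = otherwise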
Coprococcus comes = system: Coprococcus comes
Summary of the method: (§1)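 OD600 was recorded every hour for 24 h in anaerobic monocultures of gut bacteria kept at 37 °C in mGAM, seeded at OD600 0.05 and given 20 µM compound in 1% DMSO. The area under each growth curve was scaled to the plate median of solvent-only wells, or to row and column medians for the industrial chemical plate. Before this step, the minimum OD was set to 0. Reported values are medians of three biological replicates run on separate days.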

Escherichia coli ED1a = system: Escherichia coli ED1a
Summary of the method: as §1

Escherichia coli IAI1 = system: Escherichia coli IAI1
Summary of the method: as §1

Eubacterium rectale = system: Eubacterium rectale
Summary of the method: as §1

[1] = system: Fusobacterium nucleatum subsp. animalis
Summary of the method: as §1

Lactobacillus gasseri = system: Lactobacillus gasseri
Summary of the method: as §1

Lactobacillus paracasei = system: Lactobacillus paracasei
Summary of the method: as §1

Odoribacter splanchnicus = system: Odoribacter splanchnicus
Summary of the method: as §1

[2] = system: Parabacteroides distasonis
Summary of the method: as §1

Parabacteroides merdae = system: Parabacteroides merdae
Summary of the method: as §1

Roseburia intestinalis = system: Roseburia intestinalis
Summary of the method: as §1

Streptococcus salivarius = system: Streptococcus salivarius
Summary of the method: as §1

Measured: growth AUC

Cc1cc(C2CC2)nc(Nc2ccccc2)n1
inactive: Coprococcus comes 1.04 | Escherichia coli ED1a 0.984 | Escherichia coli IAI1 0.962 | Eubacterium rectale 1.05 | [1] 1.03 | Lactobacillus gasseri 0.982 | Lactobacillus paracasei 0.969 | Odoribacter splanchnicus 1.04 | [2] 1.01 | Parabacteroides merdae 0.894 | Roseburia intestinalis 0.947 | Streptococcus salivarius 1.03

O=C(NC(=O)c1c(F)cccc1F)Nc1ccc(CO/N=C(\c2ccc(Cl)cc2)C2CC2)cc1
inactive: Coprococcus comes 0.988 | Escherichia coli ED1a 1 | Escherichia coli IAI1 0.986 | Eubacterium rectale 0.952 | [1] 0.997 | Lactobacillus gasseri 0.963 | Lactobacillus paracasei 0.962 | Odoribacter splanchnicus 1.01 | [2] 1.04 | Parabacteroides merdae 0.975 | Roseburia intestinalis 0.968 | Streptococcus salivarius 0.996

Cc1cc(C)c(C2=C(OC(=O)CC(C)(C)C)C3(CCCC3)OC2=O)c(C)c1
active: [2] 0.772
inactive: Coprococcus comes 0.974 | Escherichia coli ED1a 1.02 | Escherichia coli IAI1 1.03 | Eubacterium rectale 1.04 | [1] 1.09 | Lactobacillus gasseri 0.918 | Lactobacillus paracasei 1.14 | Odoribacter splanchnicus 0.978 | Parabacteroides merdae 1.04 | Roseburia intestinalis 0.989 | Streptococcus salivarius 0.991

O=C(NC(=O)c1c(F)cccc1F)Nc1ccc(OC(F)(F)C(F)OC(F)(F)F)c(Cl)c1 (stereo not given)
inactive: Coprococcus comes 1 | Escherichia coli ED1a 1.05 | Escherichia coli IAI1 1 | Eubacterium rectale 0.99 | [1] 0.986 | Lactobacillus gasseri 1.49 | Lactobacillus paracasei 0.958 | Odoribacter splanchnicus 0.983 | [2] 1.02 | Parabacteroides merdae 0.997 | Roseburia intestinalis 1.06 | Streptococcus salivarius 1.01

CCOP(=O)(SC(C)CC)SC(C)CC (stereo not given)
inactive: Coprococcus comes 1.01 | Escherichia coli ED1a 1.01 | Escherichia coli IAI1 0.987 | Eubacterium rectale 1.1 | [1] 0.983 | Lactobacillus gasseri 1.04 | Lactobacillus paracasei 0.989 | Odoribacter splanchnicus 0.933 | [2] 0.95 | Parabacteroides merdae 0.975 | Roseburia intestinalis 1.01 | Streptococcus salivarius 1.01

Nc1cc(Cl)cc(C(=O)O)c1Cl
inactive: Coprococcus comes 0.992 | Escherichia coli ED1a 1.01 | Escherichia coli IAI1 1.04 | Eubacterium rectale 1.01 | [1] 0.994 | Lactobacillus gasseri 1.13 | Lactobacillus paracasei 1.03 | Odoribacter splanchnicus 1.09 | [2] 1.01 | Parabacteroides merdae 0.977 | Roseburia intestinalis 1.04 | Streptococcus salivarius 1.02

O=C(NC(=O)c1c(F)cccc1F)Nc1cc(Cl)c(OC(F)(F)C(F)F)c(Cl)c1
inactive: Coprococcus comes 0.96 | Escherichia coli ED1a 0.965 | Escherichia coli IAI1 0.982 | Eubacterium rectale 0.892 | [1] 0.877 | Lactobacillus gasseri 0.986 | Lactobacillus paracasei 0.62 | Odoribacter splanchnicus 0.983 | [2] 0.994 | Parabacteroides merdae 0.992 | Roseburia intestinalis 0.977 | Streptococcus salivarius 0.962

CC1(C)C(C(=O)OC(C#N)c2cccc(Oc3ccccc3)c2)C1(C)C (stereo not given)
inactive: Coprococcus comes 1.03 | Escherichia coli ED1a 1.01 | Escherichia coli IAI1 0.988 | Eubacterium rectale 1 | [1] 0.928 | Lactobacillus gasseri 0.909 | Lactobacillus paracasei 1.04 | Odoribacter splanchnicus 0.959 | [2] 1.15 | Parabacteroides merdae 0.965 | Roseburia intestinalis 0.929 | Streptococcus salivarius 0.957

C[C@@H](Oc1ccc(Oc2ncc(C(F)(F)F)cc2Cl)cc1)C(=O)O
inactive: Coprococcus comes 1 | Escherichia coli ED1a 0.97 | Escherichia coli IAI1 0.994 | Eubacterium rectale 0.973 | [1] 1.02 | Lactobacillus gasseri 0.94 | Lactobacillus paracasei 0.972 | Odoribacter splanchnicus 0.98 | [2] 0.989 | Parabacteroides merdae 0.996 | Roseburia intestinalis 0.981 | Streptococcus salivarius 0.999

CCSC(C)CC1CC(=O)C(/C(CC)=N/OC/C=C/Cl)=C(O)C1 (mixture of isomers)
inactive: Coprococcus comes 1.06 | Escherichia coli ED1a 1.03 | Escherichia coli IAI1 1.01 | Eubacterium rectale 1.03 | [1] 1.1 | Lactobacillus gasseri 0.865 | Lactobacillus paracasei 1.06 | Odoribacter splanchnicus 1.02 | [2] 0.958 | Parabacteroides merdae 1.02 | Roseburia intestinalis 1.01 | Streptococcus salivarius 0.919

CCOP(=S)(NC(C)CC)Oc1cc(C)ccc1[N+](=O)[O-] (stereo not given)
active: [2] 0.733
inactive: Coprococcus comes 0.967 | Escherichia coli ED1a 0.97 | Escherichia coli IAI1 0.964 | Eubacterium rectale 0.919 | [1] 0.865 | Lactobacillus gasseri 0.974 | Lactobacillus paracasei 0.984 | Odoribacter splanchnicus 0.904 | Parabacteroides merdae 0.967 | Roseburia intestinalis 1.01 | Streptococcus salivarius 0.976

CCOc1ccccc1OS(=O)(=O)NC(=O)Nc1nc(OC)cc(OC)n1
inactive: Coprococcus comes 1.01 | Escherichia coli ED1a 1.01 | Escherichia coli IAI1 1.01 | Eubacterium rectale 0.938 | [1] 1 | Lactobacillus gasseri 1.11 | Lactobacillus paracasei 0.736 | Odoribacter splanchnicus 1.15 | [2] 1.02 | Parabacteroides merdae 1.02 | Roseburia intestinalis 0.92 | Streptococcus salivarius 0.966

CNC(=O)Oc1cc(C)c(N(C)C)c(C)c1
inactive: Coprococcus comes 1.01 | Escherichia coli ED1a 0.982 | Escherichia coli IAI1 0.978 | Eubacterium rectale 1 | [1] 0.952 | Lactobacillus gasseri 0.998 | Lactobacillus paracasei 0.953 | Odoribacter splanchnicus 1.08 | [2] 0.988 | Parabacteroides merdae 0.997 | Roseburia intestinalis 0.962 | Streptococcus salivarius 0.961

CC1=NNC(=O)N(/N=C/c2cccnc2)C1
inactive: Coprococcus comes 1.02 | Escherichia coli ED1a 0.993 | Escherichia coli IAI1 0.991 | Eubacterium rectale 1 | [1] 1.02 | Lactobacillus gasseri 1.01 | Lactobacillus paracasei 0.988 | Odoribacter splanchnicus 1.03 | [2] 1.01 | Parabacteroides merdae 0.996 | Roseburia intestinalis 1.01 | Streptococcus salivarius 1.04

CON(C)C(=O)Nc1ccc(Br)cc1
inactive: Coprococcus comes 1.05 | Escherichia coli ED1a 1.02 | Escherichia coli IAI1 1 | Eubacterium rectale 1.02 | [1] 1.07 | Lactobacillus gasseri 1.15 | Lactobacillus paracasei 1.02 | Odoribacter splanchnicus 1.01 | [2] 0.983 | Parabacteroides merdae 1.01 | Roseburia intestinalis 1.06 | Streptococcus salivarius 0.999

Cc1cc(Cl)ccc1N=CN(C)C
inactive: Coprococcus comes 1.01 | Escherichia coli ED1a 0.998 | Escherichia coli IAI1 0.963 | Eubacterium rectale 1.16 | [1] 0.978 | Lactobacillus gasseri 1.04 | Lactobacillus paracasei 0.997 | Odoribacter splanchnicus 1.01 | [2] 1.03 | Parabacteroides merdae 0.988 | Roseburia intestinalis 1.02 | Streptococcus salivarius 0.998

COCCN(C(=O)CCl)c1c(C)cccc1C
inactive: Coprococcus comes 0.983 | Escherichia coli ED1a 1 | Escherichia coli IAI1 0.973 | Eubacterium rectale 0.854 | [1] 0.939 | Lactobacillus gasseri 1.02 | Lactobacillus paracasei 0.831 | Odoribacter splanchnicus 0.965 | [2] 0.968 | Parabacteroides merdae 0.985 | Roseburia intestinalis 0.96 | Streptococcus salivarius 0.957

Cc1cnc2c(C(=O)O)c(Cl)ccc2c1
inactive: Coprococcus comes 0.983 | Escherichia coli ED1a 0.977 | Escherichia coli IAI1 0.987 | Eubacterium rectale 0.934 | [1] 0.952 | Lactobacillus gasseri 0.952 | Lactobacillus paracasei 1.05 | Odoribacter splanchnicus 0.968 | [2] 0.967 | Parabacteroides merdae 1.01 | Roseburia intestinalis 0.937 | Streptococcus salivarius 0.969

COc1cc(OC)nc(Sc2cccc(Cl)c2C(=O)O)n1
inactive: Coprococcus comes 1.02 | Escherichia coli ED1a 0.981 | Escherichia coli IAI1 0.977 | Eubacterium rectale 1.04 | [1] 0.941 | Lactobacillus gasseri 0.897 | Lactobacillus paracasei 0.971 | Odoribacter splanchnicus 0.985 | [2] 0.906 | Parabacteroides merdae 0.975 | Roseburia intestinalis 0.984 | Streptococcus salivarius 0.973

CCOC(=O)CCN(SN(C)C(=O)Oc1cccc2c1OC(C)(C)C2)C(C)C
inactive: Coprococcus comes 1.01 | Escherichia coli ED1a 0.994 | Escherichia coli IAI1 1.01 | Eubacterium rectale 1.1 | [1] 0.907 | Lactobacillus gasseri 0.911 | Lactobacillus paracasei 1.01 | Odoribacter splanchnicus 1.02 | [2] 1.05 | Parabacteroides merdae 0.979 | Roseburia intestinalis 1.02 | Streptococcus salivarius 0.998

CNC1=C(c2cccc(C(F)(F)F)c2)C(=O)C(c2ccccc2)O1 (stereo not given)
inactive: Coprococcus comes 1.06 | Escherichia coli ED1a 0.998 | Escherichia coli IAI1 0.992 | Eubacterium rectale 1 | [1] 0.969 | Lactobacillus gasseri 0.985 | Lactobacillus paracasei 0.781 | Odoribacter splanchnicus 1.07 | [2] 0.951 | Parabacteroides merdae 0.969 | Roseburia intestinalis 1.04 | Streptococcus salivarius 0.988

Cc1cccc(C)c1N(Cn1cccn1)C(=O)CCl
inactive: Coprococcus comes 0.992 | Escherichia coli ED1a 0.976 | Escherichia coli IAI1 0.952 | Eubacterium rectale 1.09 | [1] 1.1 | Lactobacillus gasseri 0.928 | Lactobacillus paracasei 0.997 | Odoribacter splanchnicus 1.06 | [2] 1.01 | Parabacteroides merdae 0.963 | Roseburia intestinalis 0.935 | Streptococcus salivarius 0.999

COc1cc(C)c(C(=O)c2c(OC)ccc(Br)c2C)c(OC)c1OC
inactive: Coprococcus comes 1.04 | Escherichia coli ED1a 1.01 | Escherichia coli IAI1 0.971 | Eubacterium rectale 1.02 | [1] 1.01 | Lactobacillus gasseri 0.709 | Lactobacillus paracasei 1.03 | Odoribacter splanchnicus 1.05 | Parabacteroides merdae 1.01 | Roseburia intestinalis 0.989 | Streptococcus salivarius 1.01
active: [2] 0.528

COP(=S)(OC)Oc1cc(Cl)c(Cl)cc1Cl
inactive: Coprococcus comes 0.979 | Escherichia coli ED1a 1 | Escherichia coli IAI1 0.971 | Eubacterium rectale 0.945 | [1] 1.06 | Lactobacillus gasseri 1 | Lactobacillus paracasei 1.02 | Odoribacter splanchnicus 0.88 | [2] 0.936 | Parabacteroides merdae 0.983 | Roseburia intestinalis 0.966 | Streptococcus salivarius 0.994

Oc1cc(Cl)cc(Cl)c1
inactive: Coprococcus comes 1.02 | Escherichia coli ED1a 1 | Escherichia coli IAI1 1.02 | Eubacterium rectale 1.08 | [1] 1.1 | Lactobacillus gasseri 1.08 | Lactobacillus paracasei 0.957 | Odoribacter splanchnicus 1.03 | [2] 0.997 | Parabacteroides merdae 0.973 | Roseburia intestinalis 1.01 | Streptococcus salivarius 1
